S aureus helic – blocks Staphylococcus aureus DNA helicase. purified S. aureus helicase, fluorescence unwinding assay. 120,000 compounds, 0.05% hits. inhibition, % (test concentration not listed); in the data active = inhibition above about 25%, passing the limit was not always enough;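 also: 0% = mean of negative control wells and 100% = mean of positive control wells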
Sa growth 42C – S. aureus growth inhibition; S. aureus RN4220 growth, OD600, 20 h, 42 °C; active compounds read low; relative growth, % (no concentration beside the values); 170,000 compounds, 0.53% hits; AID 720641;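 active = relative growth at most 50% at the other temperature and 20+ points below 30 °C, or under 10% at both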
Numbers without * were called inactive; . = not tested or not shown; ! = not confirmed by another sample. Shown are actives, neighbours in structure and some others; about 0.52% of the full set was active somewhere.

SMILES | S aureus helic | Sa growth 42C
COc1ccc(-c2onc(C)c2C)cc1S(=O)(=O)N(C)CC1COc2ccccc2O1 (centres undefined) | 9 | 101
O=C(CCS(=O)(=O)c1cccc2nsnc12)N1CCCCC1 | 15 | 85
Cc1ccc(C(C)C)c(OCCCCn2ccnc2)c1 | 4 | -0.7*
CCOC(=O)c1sc(-c2ccccc2)cc1N | 7 | .
N[C@@H](C(=O)N[C@@H]1C(=O)N2C(C(=O)O)=C(Cl)CS[C@H]12)c1ccccc1 | . | -0.9*
CCCCN1COc2c(cc(Cl)c3cccnc23)C1 | 8 | 1.0*
COc1ccc(C(=O)c2ccccc2)c(OCC(=O)NC23CC4CC(CC(C4)C2)C3)c1 | 25 | 82
CCCCN(C)C(=O)c1nc(-c2ccc(C)cc2)n2c1CCCCC2 | 10 | 94
Cc1ccc(NC(=O)c2nc(S(=O)(=O)Cc3ccc(F)cc3)ncc2Cl)cc1C | . | 101
CCC(Sc1nc2ncccc2c(=O)n1CC1CCCO1)C(=O)Nc1cccc(OC)c1 (centres undefined) | 2 | 93
CCOC(=O)c1c(-c2ccccc2)csc1N | -12 | 103
CCOC(=O)N=c1oc2cc(Cl)c(Cl)cc2o1 | 12 | 57
Nc1ccn([C@@H]2O[C@H](CO)[C@@H](O)C2O)c(=O)n1 (some centres undefined) | . | 96
O=C(c1ccc(CN2CCOCC2)o1)C(F)(F)F | 18 | 92
COc1cc2c3nc4n(c(=O)c3n(C)c2cc1OC)CCS4 | 49* | 98
CN(C)CCOc1ccc(/C(=C(/CCCl)c2ccccc2)c2ccccc2)cc1 | . | 7.1*!
Oc1c(Cl)cc(Cl)c2cccnc12 | . | 65
Cc1onc(-c2c(Cl)cccc2Cl)c1C(=O)N[C@@H]1C(=O)N2[C@@H]1SC(C)(C)[C@@H]2C(=O)O | . | -0.4*
O=c1c2c3c(sc2nc2sc(-c4ccncc4)nn12)CCCC3 | -9 | 95
N#C/C(=C\c1ccc(F)cc1)c1c[nH]c2ccccc12 | . | 42*
Cc1[nH]c(=O)c(C#N)c(C)c1CCC(=O)NC1CCCCCC1 | 6 | 90
O=C(NCc1cccnc1)/C(=C\c1cccc(Oc2ccccc2)c1)S(=O)(=O)c1ccccc1 | 17 | -1.3*
CCC(=O)Nc1nc2ccccc2s1 | -14 | 90
CCOC(=O)c1cc(-c2cccs2)nn1-c1ccc(C)cc1C | -15 | 101
COc1ccc(-c2cc(C(F)(F)F)nc(NCc3ccccc3)n2)cc1 | . | 98
SMILES | S aureus helic | Sa growth 42C
COc1cc(/C=c2\sc3nc(-c4oc5ccccc5c4C)nn3c2=O)cc(OC)c1OC | 14 | 91
CCOC(=O)c1c(C)oc2c1c(C=NC1CC(C)(C)NC(C)(C)C1)c(O)c1ccccc12 | 2 | 98
FC(F)(F)c1cccc(N=C=S)c1 | 19 | -1.3*
C=CCc1cccc(O)c1O | -13 | 72
COc1ccc(C(=O)N(CC(=O)NC2CCCC2)Cc2ccc3c(c2)OCO3)cc1OC | 9 | 89
Nc1ccn([C@@H]2O[C@H](CO)[C@@H](O)C2(F)F)c(=O)n1 | . | 0.3*
CC(C)c1nnc(NC(=O)c2nc(S(=O)(=O)Cc3ccccc3)ncc2Cl)s1 | . | 7.3*
COc1ccc(C(c2c(C)[nH]c3ccccc23)N2CCCC2)cc1 (centres undefined) | 21 | .
O[N+]1=CC=CCC1=S.On1ccccc1=S.[Zn] | . | -0.3*
CC[n+]1c(/C=C/Nc2ccccc2)sc2ccccc21 | 8 | 103
CN1C(C(=O)N2CCCCC2)=CC(c2cccs2)=NS1(=O)=O | -24 | 90
Cc1nc2c(C(=O)NCc3ccccc3)cnn2c(C)c1Cc1ccc(F)cc1 | . | 94
Oc1ccccc1CNc1ccc2c(c1)ncn2C1CCCCC1 | 6 | 109
c1ccc(CCn2c(COc3ccccc3)nc3ccccc32)cc1 | 8 | 86
COc1ccc(-c2ccnc(SC)n2)cc1 | . | 129
O=C1/C(=C/c2cccnc2)c2ccccc2N1c1ccccc1 | 14 | 8.4*
Fc1ccc(-c2nnc(CSCc3cccc4ccccc34)o2)cc1 | . | 112
COC12CCCC(C(=O)O)(CCC1)C2 | 0 | 123
CCn1cc(C(=O)O)c(=O)c2cc(F)c(F)cc21 | 8 | 85
CCc1cc(-c2[nH]ncc2-c2ccc(Br)cc2)c(O)cc1O | -17 | .
O=C(NCc1ccccc1Cl)c1ccc(Cn2cc(Cl)cn2)cc1 | 5 | 2.9*
c1ccc2sc(SCSc3nnc4sc5ccccc5n34)nc2c1 | -18 | 92
Nc1nc(-c2ccncc2)nc2sc3c(c12)CCCCC3 | . | 115
Cc1ccc(NC(=O)C(Sc2nnc(-c3ccc4c(c3)OCO4)o2)c2ccccc2)cc1 (centres undefined) | -6 | 75
CCN1C=C/C(=C\c2cc[n+](CC)c3ccccc23)c2ccccc21 | 82* | 5.5*
SMILES | S aureus helic | Sa growth 42C
O=C(O)c1cccc(Oc2cccc(C(F)(F)F)c2)c1 | 7 | 118
CCN1CCCC1CNC(=O)Nc1ccc(Cl)c(Cl)c1 (centres undefined) | 10 | 0.6*
CCc1oc2ccccc2c1C(=O)c1cc(Br)c(O)c(Br)c1 | . | 4.4*!
N#CC(C#N)=C(Nc1ccc(Br)cc1)SCc1ccc(F)cc1 | -13 | 31
CC(=O)Nc1ccc(NC(=O)CN(C)S(=O)(=O)c2ccc(F)cc2)cc1 | 19 | 98
Cc1nc2c(C(=O)NCc3ccccc3)c[nH]n2c(=O)c1Cl | 6 | 94
Cc1c(C#N)c(N)n(CCN2CCOCC2)c1C | -50 | 78

Source: PubChem
